Anthrax LF prot = Bacillus anthracis LF protease inhibitors, primary screen, biochemical, multiplex microsphere, MLPCN library | Lethal factor (Bacillus anthracis), P15917 | multiplex microsphere protease cleavage assay | inhibition, % at 10 µM | actives 0.12% (n = 360,000); note: plate controls were buffer without enzyme for full effect and enzyme alone for no effect
Autofluor counter = compound fluorescence in toxin protease inhibitor counterscreen. AID 624483. fluorescence intensity (no concentration beside the values). actives 3.1% (n = 360,000). compound autofluorescence counterscreen, microsphere flow cytometry; stronger effect = higher value; in the data active = fluorescence intensity above about 16000; inconclusive = no clear call, values can overlap the other calls
DUSP3 inh = VHR1 phosphatase inhibitors, primary screen, biochemical, absorbance, uHTS; Dual specificity protein phosphatase 3 (Homo sapiens), P51452; recombinant VHR phosphatase, pNPP absorbance; inhibition, % at 13.3 µM; actives 0.52% (n = 290,000); in the data active = inhibition above about 50%
Target sequence (P51452 whole entry, looked up): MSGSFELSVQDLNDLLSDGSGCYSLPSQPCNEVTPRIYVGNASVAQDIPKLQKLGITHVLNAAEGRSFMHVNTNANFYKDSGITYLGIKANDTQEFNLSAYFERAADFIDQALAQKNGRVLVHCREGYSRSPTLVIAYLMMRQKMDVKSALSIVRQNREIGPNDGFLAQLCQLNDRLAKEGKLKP
BoNT F protease = BoNT/F light chain protease inhibitors, primary screen, biochemical, flow cytometry, MLPCN library | Multiplex microsphere protease cleavage assay | inhibition, % at 10 µM | actives 0.22% (n = 360,000) | AID 588497, 2011; in the data active = inhibition above about 35%, passing the limit was not always enough; inconclusive = no clear call, values can overlap the other calls; note: plate controls were buffer without enzyme for full effect and enzyme alone for no effect
BoNT A protease = BoNT/A light chain protease inhibitors, primary screen, biochemical, flow cytometry, MLPCN library; multiplex microsphere protease substrate cleavage; actives 0.17% (n = 360,000); AID 588499, 2011; Botulinum neurotoxin type A light chain protease (Clostridium botulinum A str. ATCC 3502); inhibition, % at 10 µM; note: plate controls were buffer without enzyme for full effect and enzyme alone for no effect
MazF activator = activators of E. coli MazEF toxin-antitoxin RNase, primary screen, biochemical, fluorescence, uHTS; actives 0.32% (n = 350,000); FAM/BHQ RNA-DNA oligo cleavage fluorescence, 5 h; Endoribonuclease toxin MazF (Escherichia coli (strain K12)), P0AE70; activation, % at 20 µM; in the data active = activation above about 50%
Target sequence (P0AE70 whole entry, looked up): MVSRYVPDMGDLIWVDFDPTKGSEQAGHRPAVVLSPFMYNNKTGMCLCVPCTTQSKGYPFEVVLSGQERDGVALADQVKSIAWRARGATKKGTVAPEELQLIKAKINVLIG
Numbers without * were called inactive; ? = inconclusive; . = no result shown; ! = not active in a repeat. Sampled rows, rich in hits. Any-hit rate of the full collection: about 4%. Cut-off read from the data, not from the text of the source, unless noted: active = inhibition above about 30%; inconclusive = no clear call, values can overlap the other calls; inactive = below that.

SMILES	Anthrax LF prot	Autofluor counter	DUSP3 inh	BoNT F protease	BoNT A protease	MazF activator
Cc1nnsc1C(=O)Nc1ccc(Cl)cc1	-2	21839*	13	0	3	0
Cc1ccc(CNC(=O)c2ccc(N3CCC4(CC3)CC(c3cccc(Br)c3)=NO4)c(NC(=O)c3ccc(Cl)c([N+](=O)[O-])c3)c2)cc1	-2	4052	.	-5	0	-12
COc1ccc2[nH]cc(C(=O)CN3CCCC(C)C3)c2c1 (stereo not drawn)	0	3205	39	0	0	-3
O=C1c2ccccc2S(=O)(=O)N1CC1CC(c2ccc(Cl)cc2)=NO1 (stereo not drawn)	0	9082	0	5	1	-3
Brc1ccc(N=Cc2ccccn2)cc1	1	2533	-11	4	2	6
CCOC(=O)C1=C(CCc2ccccc2)NC(=O)NC1c1ccc(Br)cc1 (stereo not drawn)	-4	3550	20	3	0	3
O=C(CSc1nc2ccccc2c(=O)n1CC1CCCO1)N1CCN(c2ccccc2)CC1 (stereo not drawn)	-1	21377*	.	2	2	-6
Cc1ccc(Oc2cc(-n3nc(C)cc3C)ncn2)cc1	-2	22017*	22	-1	?	0
COC(=O)CCCc1nc2ccccc2s1	-2	2068	29	-2	0	0
COC(=O)C(C)N(C(=O)c1ccc(Cl)cc1)c1c(C)cccc1C (stereo not drawn)	-2	21162*	7	-6	-2	-1
COc1ccc(C(C(=O)NC2CCCC2)N(C(=O)c2snc(-c3ccc(F)cc3)c2N)c2ccc(OC)cc2)cc1 (stereo not drawn)	0	21490*	21	0	-1	-3
CSc1nsc(SCC(=O)Nc2cccc(C(C)=O)c2)n1	0	21617*	-2	2	2	-4
C=C1C[C@@H]2C[C@@H]2CN(S(=O)(=O)c2ccc(C)cc2)[C@@H]1c1ccco1	-2	6235	.	-7	0	.
CCOC(=O)C1=C(N)OC2=C(C(=O)CCC2)C1c1cccs1 (stereo not drawn)	2	8209	0	-2	0	3
CCOc1ccc(C(=O)Nc2ccccc2-c2ccccc2)cc1Cl	-7	17980*	14	6	6	1
CCN(CC)C(c1ccc(C)cc1)c1nnnn1C1CCCCC1 (stereo not drawn)	-7	10419	-1	3	0	-1
Cc1cc(NC(=O)C2CC(=O)OC2c2ccccc2)no1 (stereo not drawn)	0	23968*	-14	-5	-1	1
C/C(Cl)=C/Cn1c(SCc2ccc(Cl)cc2)nc2c1c(=O)[nH]c(=O)n2C	-2	3590	6	-4	0	-30
O=C(c1cccnc1)N1CCc2ccccc21	-6	20167*	-9	10	8	3
CC(=O)Nc1cccc(Oc2ccc([N+](=O)[O-])cc2Cl)c1	0	1943	4	-4	0	2
CC1CCC2(CC1)NC(=O)N(CC(=O)NCc1ccc3c(c1)OCO3)C2=O (stereo not drawn)	3	4922	19	-7	-1	3
CCOc1ccccc1C(=O)NC1CCN(Cc2nnnn2C2CCCC2)CC1	-2	22337*	15	0	?	11
CCOC(=O)N1CCN(S(=O)(=O)c2cc([N+](=O)[O-])ccc2C)CC1	-2	4535	-3	-8	-1	4
O=C(CCC(=O)OCC(=O)c1ccc(Br)cc1)Nc1ccc(Br)c2cccnc12	-8	18928*	-19	3	3	-7
COc1ccc(-c2ccc(-c3noc(-c4ccccc4OC)n3)c(OC)n2)cc1	4	3286	6	-1	0	61*
SMILES	Anthrax LF prot	Autofluor counter	DUSP3 inh	BoNT F protease	BoNT A protease	MazF activator
Cc1oc(CC(C)C)cc1C(=O)NCCCC(=O)O	-8	4829	17	-5	-1	-6
CC(C)c1ccc(/C=N/NC(=O)c2cc(-c3cccc([N+](=O)[O-])c3)n[nH]2)cc1	-16	3155	-19	34	-1	-1
CCOC(=O)c1c(CN2CCOCC2)n(C)c2cc(Br)c(O)c(CN(C)C)c12	-1	21896*!	-10	-3	?	0
Cc1[nH]c2ccc(C(=O)NCCCN3CCCCCC3)cc2c1C	-7	5318	38	-28	0	7
COc1cc(/C=C/C(O)=C/C(=O)/C=C/c2ccc(O)cc2)ccc1O	29	4392	.	2	28	-30
CCc1ccc(N/C(SCc2cccc(F)c2)=C(/C#N)C(=O)NCc2ccco2)cc1	-8	8446	18	-18	-3	8
CCCNc1ncnc2c1cnn2-c1ccc(OC)cc1	.	.	21	.	.	.
CCOc1cc(C(=O)NC(=S)Nc2cccnc2)cc(OCC)c1OCC	0	2468	-4	3	1	3
Cn1c(-c2cccc(F)c2)nc2c1c(=O)[nH]c(=O)n2Cc1ccccc1	0	5110	17	7	1	11
COc1ccc(-c2nn3c(COc4ccccc4)nnc3s2)cc1OC	-4	17330*	19	-3	-2	8
O=C(O)C1C2C=CC(C2)C1C(=O)NCCCn1ccnc1 (stereo not drawn)	-2	22134*	-17	0	0	5
COc1ccc(C(CC(=O)O)NC(=O)c2cccs2)cc1 (stereo not drawn)	-7	16500*	1	-6	-2	-2
Cc1cccn2c(=O)c3cc(C(=O)NCCN4CCOCC4)c(=N)n(CCN4CCOCC4)c3nc12	-1	4309	18	-1	0	7
CC(=O)c1ccc(NC(=O)CN2C(=O)/C(=C/C=C/c3ccccc3)SC2=S)cc1	24	3500	0	13	47*	13
N=c1n(-c2ccccc2)c(O)cc(=O)n1-c1ccccc1	0	22975*	14	-7	-3	2
O=C(Cn1cc([N+](=O)[O-])ccc1=O)NCc1ccc(Cl)cc1Cl	2	5264	10	3	1	-1
CCc1ccc(/C=C2/SC(=S)N(CCC(=O)Nc3ccc(C(=O)O)cc3)C2=O)cc1	4	6060	63	-3	0	.
CC(Oc1ccc2c3c(c(=O)oc2c1)CCCC3)C(=O)NCCCn1ccnc1 (stereo not drawn)	2	4621	58*	10	10	12
O=C(Nc1ccc(-c2nc3ccccc3o2)cc1)c1ccc2c(c1)OCO2	-2	16511*	-24	0	0	-11
CCN(C1CCCCC1)S(=O)(=O)c1ccc(C(=O)O)cc1	-2	23470*	-4	-2	0	4
COc1ccccc1N1CCN(C2=NS(=O)(=O)c3ccccc32)CC1	4	6893	9	1	0	-3
O=C1Nc2cc(Cl)ccc2C1(N1CCNCC1)C(F)(F)F (stereo not drawn)	-7	18877*	26	-1	2	6
